High-throughput results: PubChem BioAssay, University of Kansas High Throughput Screening Laboratory
Pf apPOL inh: Pf-apPOL DNA polymerase inhibition; Recombinant Pf-apPOL, molecular beacon fluorescence, 1.5 h; inhibition, % at 10 µM; 210,000 compounds, 0.25% hits; AID 1794808
mHTT CaM bind: inhibitors of human mutant huntingtin-calmodulin interaction | inhibition, % at 15 µM | AlphaScreen His-mHTT/GST-CaM binding, luminescence | 190,000 compounds, 3.6% hits;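 note: 0% = both proteins with DMSO and 100% = one protein alone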
Target sequence (P42858 whole entry, looked up, stated change not applied): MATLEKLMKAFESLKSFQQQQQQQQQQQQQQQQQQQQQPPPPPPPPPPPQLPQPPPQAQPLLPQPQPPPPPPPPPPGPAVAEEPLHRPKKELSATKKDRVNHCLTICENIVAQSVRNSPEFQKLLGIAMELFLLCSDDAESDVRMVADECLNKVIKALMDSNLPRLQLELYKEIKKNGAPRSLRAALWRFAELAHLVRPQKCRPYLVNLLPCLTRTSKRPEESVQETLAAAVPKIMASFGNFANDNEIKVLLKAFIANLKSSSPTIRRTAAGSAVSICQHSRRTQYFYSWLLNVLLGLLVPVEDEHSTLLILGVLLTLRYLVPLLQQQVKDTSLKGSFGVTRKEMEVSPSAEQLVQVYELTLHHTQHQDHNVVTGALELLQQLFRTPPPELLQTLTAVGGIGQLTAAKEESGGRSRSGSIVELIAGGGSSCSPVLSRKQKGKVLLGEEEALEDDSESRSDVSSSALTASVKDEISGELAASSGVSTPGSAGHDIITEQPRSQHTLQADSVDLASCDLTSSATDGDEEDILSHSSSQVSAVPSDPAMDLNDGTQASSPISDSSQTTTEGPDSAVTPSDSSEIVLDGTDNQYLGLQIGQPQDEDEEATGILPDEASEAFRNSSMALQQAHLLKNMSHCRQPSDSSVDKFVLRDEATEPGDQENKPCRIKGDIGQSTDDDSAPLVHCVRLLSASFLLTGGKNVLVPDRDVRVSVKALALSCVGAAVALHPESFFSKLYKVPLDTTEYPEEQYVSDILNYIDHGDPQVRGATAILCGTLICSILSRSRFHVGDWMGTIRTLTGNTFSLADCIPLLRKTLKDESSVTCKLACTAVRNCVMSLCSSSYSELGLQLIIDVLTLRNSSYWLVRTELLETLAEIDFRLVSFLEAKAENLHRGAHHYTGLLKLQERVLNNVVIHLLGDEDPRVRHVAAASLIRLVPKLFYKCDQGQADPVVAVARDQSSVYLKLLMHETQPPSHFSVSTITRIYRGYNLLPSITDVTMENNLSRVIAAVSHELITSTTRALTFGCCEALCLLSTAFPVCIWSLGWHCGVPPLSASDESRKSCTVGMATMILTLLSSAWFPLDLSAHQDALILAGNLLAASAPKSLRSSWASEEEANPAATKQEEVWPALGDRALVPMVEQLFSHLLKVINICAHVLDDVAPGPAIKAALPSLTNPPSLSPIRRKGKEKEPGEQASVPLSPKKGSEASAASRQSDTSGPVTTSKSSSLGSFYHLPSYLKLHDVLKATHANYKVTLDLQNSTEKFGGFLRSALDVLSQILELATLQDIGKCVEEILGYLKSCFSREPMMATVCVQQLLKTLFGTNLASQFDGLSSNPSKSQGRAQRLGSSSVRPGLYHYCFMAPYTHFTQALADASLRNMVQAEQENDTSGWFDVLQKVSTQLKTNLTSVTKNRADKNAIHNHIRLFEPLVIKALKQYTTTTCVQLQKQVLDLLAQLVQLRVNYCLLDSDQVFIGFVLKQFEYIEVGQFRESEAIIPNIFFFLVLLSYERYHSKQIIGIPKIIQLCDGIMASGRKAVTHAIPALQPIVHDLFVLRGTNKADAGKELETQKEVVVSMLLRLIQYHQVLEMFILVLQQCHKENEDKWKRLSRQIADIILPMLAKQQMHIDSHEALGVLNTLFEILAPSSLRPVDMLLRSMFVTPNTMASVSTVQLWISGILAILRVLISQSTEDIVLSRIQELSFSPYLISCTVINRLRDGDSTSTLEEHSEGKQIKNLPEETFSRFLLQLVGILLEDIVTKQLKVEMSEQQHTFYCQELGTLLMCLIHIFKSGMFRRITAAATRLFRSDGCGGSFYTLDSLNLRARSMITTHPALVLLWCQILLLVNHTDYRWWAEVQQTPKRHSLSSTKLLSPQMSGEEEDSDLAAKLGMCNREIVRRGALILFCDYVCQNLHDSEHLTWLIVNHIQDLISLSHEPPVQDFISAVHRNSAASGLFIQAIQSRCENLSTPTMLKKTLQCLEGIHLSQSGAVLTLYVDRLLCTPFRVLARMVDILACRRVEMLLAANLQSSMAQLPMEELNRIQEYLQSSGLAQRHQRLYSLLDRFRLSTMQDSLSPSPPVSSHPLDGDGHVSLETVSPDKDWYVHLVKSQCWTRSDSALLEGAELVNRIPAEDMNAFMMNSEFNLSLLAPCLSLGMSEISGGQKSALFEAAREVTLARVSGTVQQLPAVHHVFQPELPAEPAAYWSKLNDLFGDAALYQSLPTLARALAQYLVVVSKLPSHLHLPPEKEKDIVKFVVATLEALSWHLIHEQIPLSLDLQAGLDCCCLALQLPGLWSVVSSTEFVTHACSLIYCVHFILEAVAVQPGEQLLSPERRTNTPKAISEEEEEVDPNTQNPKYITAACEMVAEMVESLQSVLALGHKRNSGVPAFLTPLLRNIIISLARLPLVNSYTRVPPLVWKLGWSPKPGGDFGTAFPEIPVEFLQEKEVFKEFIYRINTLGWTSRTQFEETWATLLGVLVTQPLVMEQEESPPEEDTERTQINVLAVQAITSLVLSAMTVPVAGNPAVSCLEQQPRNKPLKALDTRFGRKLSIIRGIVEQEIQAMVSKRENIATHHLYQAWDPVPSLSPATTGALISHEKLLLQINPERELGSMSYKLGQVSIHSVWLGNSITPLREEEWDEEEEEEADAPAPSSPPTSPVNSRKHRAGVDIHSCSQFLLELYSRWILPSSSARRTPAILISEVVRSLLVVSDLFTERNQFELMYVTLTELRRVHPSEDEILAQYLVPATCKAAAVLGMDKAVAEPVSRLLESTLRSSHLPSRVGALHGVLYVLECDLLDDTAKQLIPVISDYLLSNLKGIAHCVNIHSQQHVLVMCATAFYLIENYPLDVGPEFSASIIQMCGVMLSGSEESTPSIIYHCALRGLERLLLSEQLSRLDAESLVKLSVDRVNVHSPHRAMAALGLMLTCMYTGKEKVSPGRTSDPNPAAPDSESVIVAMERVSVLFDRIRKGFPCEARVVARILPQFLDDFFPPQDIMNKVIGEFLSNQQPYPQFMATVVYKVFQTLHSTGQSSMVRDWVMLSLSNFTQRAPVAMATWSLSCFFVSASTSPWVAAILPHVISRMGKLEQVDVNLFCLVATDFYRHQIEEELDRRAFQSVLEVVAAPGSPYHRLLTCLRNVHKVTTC
An asterisk follows results filed as active. In the library only some 3.5% were active in any assay of this set; here they are far more common. Cut-off read from the data, not from the text of the source: active = inhibition above about 50%; inactive = the rest.

How did C=C(/C=C\C(=C/C)N1N=C(C)/C(=C\c2ccc(-c3ccc4c(c3)C(=O)NC4=O)o2)C1=O)CC do in these assays?
mHTT CaM bind: 9

How did Oc1ccc(Nc2nc(-c3ccccc3)cs2)cc1 do in these assays?
Pf apPOL inh: -8; mHTT CaM bind: 79*

How did COc1cc(O)c(C(CCN2CCCC2)c2ccc(N(C)C)cc2)c(OC)c1 (stereo unspecified) do in these assays?
Pf apPOL inh: -4; mHTT CaM bind: 60*

What do the screens show for `O=C1OC(c2cccc([N+](=O)[O-])c2)=N/C1=C\c1cc(Br)cs1`?
Pf apPOL inh: 0; mHTT CaM bind: 92*

Results for Cc1cc(N2CCN(C(=O)c3cccs3)CC2)c(F)cc1[N+](=O)[O-] ?
Pf apPOL inh: 3; mHTT CaM bind: 5

How did CCCN1CCN(CCNC(=O)C2CCCN(c3ncc(-c4ccccc4)cn3)C2)CC1 (stereo unspecified) do in these assays?
Pf apPOL inh: -4; mHTT CaM bind: -4

Results for C=CCS(=O)(=O)Nc1ccccc1 ?
Pf apPOL inh: 2; mHTT CaM bind: -3

What do the screens show for `O=C(Oc1ccc2c(c1)OC(=Cc1cccnc1)C2=O)c1cccc([N+](=O)[O-])c1`?
Pf apPOL inh: 2; mHTT CaM bind: 11

How did Cc1ccc2nc3c(cc(C(=O)NCc4ccccc4)c(=N)n3Cc3ccco3)c(=O)n2c1 do in these assays?
Pf apPOL inh: 0; mHTT CaM bind: 37

What do the screens show for `Cc1noc(C)c1S(=O)(=O)N1CCC(C(C)C(=O)NCCCN2CCOCC2)CC1` (stereo unspecified)?
Pf apPOL inh: 5; mHTT CaM bind: -5

How did COc1cccc(-n2nc(C(=O)NCc3ccccn3)c3ccccc3c2=O)c1 do in these assays?
Pf apPOL inh: -5; mHTT CaM bind: 13

Results for COc1cc(S(=O)(=O)NCCC23CC4CC(CC(C4)C2)C3)c(OC)cc1Cl ?
Pf apPOL inh: -5; mHTT CaM bind: -6

What do the screens show for `O=C1S/C(=C\c2ccc(O)cc2)C(=O)N1CNc1ccc(I)cc1`?
Pf apPOL inh: -5; mHTT CaM bind: 25

Results for COc1cccc(C(=O)Nc2c3c(nn2-c2ccccc2)CSC3)c1OC ?
Pf apPOL inh: -7; mHTT CaM bind: -5

How did Cn1c(=O)c(N2CCN(C(=O)COc3ccc(Cl)cc3)CC2)nc2ccncc21 do in these assays?
Pf apPOL inh: 6; mHTT CaM bind: 20

Results for CS(=O)(=O)Nc1cccc(NC(=O)Cc2csc(-n3cccc3)n2)c1 ?
Pf apPOL inh: -5; mHTT CaM bind: 1

How did COc1ccccc1-c1nnc(NC(=O)COc2ccccc2)o1 do in these assays?
Pf apPOL inh: 0; mHTT CaM bind: 77*

Results for Oc1[nH]c(=S)sc1C=CC=CC=Nc1ccccc1 ?
mHTT CaM bind: 95*

What do the screens show for `CCOc1ccc(CN2C(=O)CCC2(C)C(=O)NC(C)CC)cc1` (stereo unspecified)?
Pf apPOL inh: 2; mHTT CaM bind: 1

How did N#CC1=C(N)N(c2ccc(F)cc2)C2=C(C(=O)CCC2)C1c1ccc(Br)s1 (stereo unspecified) do in these assays?
Pf apPOL inh: 1; mHTT CaM bind: 86*

Results for COCCCNC(=O)c1ccc(Cl)c(NC(=O)Nc2ccc(Cl)c(Cl)c2)c1 ?
Pf apPOL inh: -12; mHTT CaM bind: 52*

Results for O=C1Nc2ccccc2Oc2cc([N+](=O)[O-])cc(Oc3ccc(Br)cc3)c21 ?
Pf apPOL inh: -7; mHTT CaM bind: 42

What do the screens show for `CC[C@@H](CO)Nc1cccc2c1S(=O)(=O)N(Cc1cn(Cc3ccccc3C(F)(F)F)nn1)Cc1ccccc1O2`?
Pf apPOL inh: -6; mHTT CaM bind: -7

How did CCOc1ccccc1CN1C(=O)CCC1(C)C(=O)NC(C)CC (stereo unspecified) do in these assays?
Pf apPOL inh: 2; mHTT CaM bind: -1

Results for O=[N+]([O-])c1ccccc1/C=C/CN1CCN(c2cccc(Cl)c2)CC1 ?
Pf apPOL inh: -3; mHTT CaM bind: 59*

Results for COc1ccc(CC(=O)N2CCCC2c2cc(C(C)C)no2)cc1 (stereo unspecified) ?
Pf apPOL inh: -5; mHTT CaM bind: -1

What do the screens show for `Cc1nc(-c2cc(CO)no2)cs1`?
Pf apPOL inh: -7

Results for Nc1ccc(C23CC4CC(CC(C4)C2)C3)cc1 ?
Pf apPOL inh: -8; mHTT CaM bind: 58*

Results for O=C(c1cc(Cl)ccc1Cl)N1CCN(c2ccc3nncn3n2)CC1 ?
Pf apPOL inh: -4; mHTT CaM bind: -11

How did Cc1ccc(C)c(Cc2c(C)nc3c(C(=O)NCCc4ccccc4)cnn3c2C)c1 do in these assays?
Pf apPOL inh: -3; mHTT CaM bind: 66*

Results for CCOC(CNC(=O)c1ccc(N2CCc3ccccc32)c([N+](=O)[O-])c1)OCC ?
Pf apPOL inh: -6; mHTT CaM bind: 56*

What do the screens show for `O=C(O)CC1c2ccccc2Oc2ccccc21`?
Pf apPOL inh: -1; mHTT CaM bind: -6

What do the screens show for `COc1ccc(O)c(/C=C2\C(=O)Nc3ccc(Br)cc32)c1`?
Pf apPOL inh: -7; mHTT CaM bind: 91*

Results for O=[N+]([O-])c1ccc2nc(SCc3c[nH]c4ccccc34)sc2c1 ?
Pf apPOL inh: -9; mHTT CaM bind: 58*

Results for C=C(C)COc1ccc2c(=O)c(Oc3ccccc3OCC)c(C)oc2c1 ?
Pf apPOL inh: -8; mHTT CaM bind: -14

How did O=C(Nc1nc2c(s1)COCC2)c1csc(-c2ccccc2)n1 do in these assays?
Pf apPOL inh: -9; mHTT CaM bind: 22

What do the screens show for `COc1ccccc1Cc1noc(C2CN(C(=O)C(C)(C)Oc3ccc(Cl)cc3)C2)n1`?
Pf apPOL inh: -4; mHTT CaM bind: 70*

What do the screens show for `CCCC1=NN(c2nc3ccccc3s2)C(=O)/C1=C/N(C)C`?
Pf apPOL inh: -16; mHTT CaM bind: -2

Results for Cc1cccc(CNC(=O)CCC(=O)N2CC3CCCN3c3ccccc32)c1 (stereo unspecified) ?
Pf apPOL inh: -7; mHTT CaM bind: 41

How did COC(=O)c1cccc(NC(=O)C2CCN(c3cc(N4CCCC4)ncn3)CC2)c1 do in these assays?
Pf apPOL inh: -10; mHTT CaM bind: 12

How did Cc1ccc(S(=O)(=O)NC2CCCCC2)cc1[N+](=O)[O-] do in these assays?
Pf apPOL inh: -2; mHTT CaM bind: 0

What do the screens show for `O=[N+]([O-])c1ccc(C2Nc3c(cccc3C(F)(F)F)C3C=CCC32)cc1` (stereo unspecified)?
Pf apPOL inh: -5; mHTT CaM bind: 13

Results for CCCCCOc1ccc(NC(=O)CSc2cccc3cccnc23)cc1 ?
Pf apPOL inh: -2; mHTT CaM bind: 83*

Results for COc1ccc(-c2nnn(CC(=O)Nc3ccc(F)c(Cl)c3)n2)cc1OC ?
Pf apPOL inh: 0; mHTT CaM bind: 28

Results for CCOc1ccc(CN2CCc3nc(Nc4ccc5c(c4)OCO5)ncc3C2)cc1OC ?
Pf apPOL inh: 2; mHTT CaM bind: 31

Results for CC1CC(=O)N(c2ccc(NC3CCCc4ccccc43)c([N+](=O)[O-])c2)C1=O (stereo unspecified) ?
Pf apPOL inh: -24; mHTT CaM bind: 32
